Data as given in PubChem BioAssay (NCATS).
Where “and” joins values, the source holds several entries; their conditions need not be identical. Equal values may be shown once. Records with an inconclusive call do not appear. Calls of active or inactive are those of the source. Unless noted, the call rests on the fitted dose curve; in most records, active means well fitted curve in the direction sought with a large enough effect; inconclusive means small, poorly fitted or top-dose-only effect, or another doubt; inactive means no such curve, though single readings can be large; an effect the other way counts as inactive or inconclusive.

What was measured:
[1] = target: Arylsulfatase A (Homo sapiens) (UniProt P15289); assay: qHTS screen for enhancers of Arylsulfatase A (ASA1): LOPAC Validation Assay (AID 720538)
Outline: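 SV40-transformed fibroblasts from an MLD patient (ASA-I179S) were treated with compound for 48 h at 37 C. They were then lysed with 0.5 mM pNCS substrate (final) for 14 h at room temperature and stopped with NaOH; signal read by fluorescence (Ex 525/Em 598 nm), with increase denoting enhanced activity.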

[2] = qHTS for compounds that reverse cellular toxicity of Amyloid beta (A-beta) peptide in yeast: LOPAC Validation Assay (AID 720559); conditions: Potency: rescue of growth toxicity;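 further: plate controls were DMSO for no effect and equimolar ferric chloride plus clioquinol rescue for full effect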
Outline: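 Yeast expressing toxic A-beta grown with pinned compounds at 30 C for 48 hr. Growth measured as absorbance at 600 nm; data normalized to DMSO and to an equimolar FeCl3/clioquinol mixture as positive control.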

[3] = qHTS for Activators of Parkin Expression: LOPAC Validation Assay (NLuc Reporter) (AID 720572;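 further: 0% = DMSO and 100% = positive control compound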)
Outline: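 Cells harboring the Parkin-promoter coincidence reporter were treated for 24 h at seven concentrations. NLuc output was measured sequentially after the FLuc channel and scaled between DMSO and positive control values.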

[4] = qHTS for Activators of Parkin Expression: LOPAC Validation Assay (FLuc Reporter) (AID 720573; further: potency means the concentration at half of the fitted maximal effect)
Outline: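 Neuronal cell line stably expressing FLuc/NLuc coincidence reporter under the Parkin promoter, 1,500 cells/well, dosed 24 h after seeding in 7-point series for 24 h at 37 C. FLuc luminescence read; normalized to DMSO and positive control (100%).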

[5] = target: T1, Hexokinase-4 (Homo sapiens) + Glucokinase regulatory protein (Homo sapiens) (UniProt P35557+Q14397); assay: qHTS assay for inhibitors of recombinant human GCK-GKRP interaction: Diaphorase-coupled assay (AID 743205)
Outline: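 Compounds pre-incubated 20 min with substrate, then 10 nM GST-GCK with 10 nM FLAG-GKRP added. GCK activity coupled via G6PDH and diaphorase to resorufin (5 mM glucose, 0.4 mM ATP, 0.15 mM NADP+, pH 7.6), read kinetically over 30 minutes at Ex 525/Em 590 nm.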

[6] = target: T1, Hexokinase-4 (Homo sapiens) + Glucokinase regulatory protein (Homo sapiens); assay: qHTS assay for inhibitors of recombinant human GCK-GKRP interaction: ADP-Glo assay (AID 743206);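 further: plate controls were DMSO plus enzyme for no effect and no enzyme for full effect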
Outline: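 Pin-transferred compounds meet a 15 nM GST-GCK/15 nM FLAG-GKRP/2 uM S6P mix (dispense concentrations). ATP is then added to 0.4 mM final with 5 mM glucose, and the reaction runs 60 min at room temperature. ADP is quantified luminescently.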

[7] = target: T1, Hexokinase-4 (Homo sapiens) + Glucokinase regulatory protein (Homo sapiens); assay: qHTS assay for inhibitors of recombinant human GCK-GKRP interaction: HTRF assay (AID 743207);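 further: 0% = DMSO with GCK present and -100% = DMSO wells lacking GCK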
Outline: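 HTRF binding of 5 nM GST-GCK and 5 nM FLAG-GKRP with 2 uM S6P in pH 7.1 Hepes buffer (MgCl2, KCl, DTT, Tween 20, BSA). Anti-FLAG XL665 and anti-GST donor added, 60 min at room temperature; 665/615 nm read, normalized to with- and without-GCK controls.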

[8] = qHTS Assay for Identifying Gametocytocidal Compounds (AID 743244); further: potency means the concentration at half of the fitted maximal effect;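 on max response: on the % scale 0 is the no-effect control and ±100 the full control effect; actives lower the fluorescent signal which means gametocytes are killed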; conditions: P. falciparum 3D7 stage III-V gametocytes, alamarBlue, 72 h; max response: stronger effect = lower value
Outline: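 Stage III–V gametocytes of P. falciparum 3D7 were seeded at 20,000 cells/well onto pre-dispensed compounds. After 72 h, 37 °C, 5% CO2, alamarBlue was added for another 24 h.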

[9] = qHTS assay for small molecule agonists of the antioxidant response element (ARE) signaling pathway measured by Nrf2-dependant transcriptional activity (AID 720636; active means well fitted curve in the direction sought with a large enough effect in the repeat runs; an effect the other way counts as inactive or inconclusive;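 further: HepG2 cells with an ARE-driven luciferase reporter; % of control where 0% means no effect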)
Outline: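 We exposed ARE-luc HepG2 cells, seeded in assay medium with 1% dialyzed FBS and allowed 6 hr to adhere, to test compounds overnight (16 hr, 37 C) before measuring luciferase with ONE-Glo.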

[10] = qHTS assay for small molecule agonists of the antioxidant response element (ARE) signaling pathway measured by Nrf2-dependant transcriptional activity - cell viability counter screen (AID 720653; active means well fitted curve in the direction sought with a large enough effect in the repeat runs; an effect the other way counts as inactive or inconclusive; further: on the % scale 0 is the no-effect control and ±100 the full control effect); conditions: ARE-bla HepG2 viability, CellTiter-Glo ATP luminescence, 16 h; max response: stronger effect = lower value
Outline: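 ARE-bla HepG2 cells (2,000/well) rested 5 hrs at 37C/5% CO2, then exposed to compounds in DMSO for 16 hrs. Viability was read in the same wells as intracellular ATP by luminescence, 30 min at room temperature after reagent addition.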

[11] = qHTS assay for cell viability of HEK293 cells (AID 743288); conditions: ATP luminescence (CellTiter-Glo), 18 h; max response: stronger effect = lower value; further: on the % scale 0 is the no-effect control and ±100 the full control effect; nearly all actives have a fitted effect of over 50% in size
Outline: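 Steps: plate 2,000 parental HEK293 cells per well; incubate ≥5 h, 37 C; add compounds in DMSO; incubate 18 h, 37 C; add CellTiter-Glo; wait 30 min at room temperature; read luminescence.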

[12] = qHTS assay for cell viability of the p53RE-bla HCT-116 cell line (AID 743292); further: on the % scale 0 is the no-effect control and ±100 the full control effect; nearly all actives have a fitted effect of over 55% in size
Outline: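 In this qHTS counter-screen, metabolically competent p53RE-bla HCT-116 cells were counted via their ATP content. Compounds were applied for 16 h at 37 C and luciferase-coupled luminescence was measured.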

Chain of Arylsulfatase A (Homo sapiens) (P15289 whole entry, looked up): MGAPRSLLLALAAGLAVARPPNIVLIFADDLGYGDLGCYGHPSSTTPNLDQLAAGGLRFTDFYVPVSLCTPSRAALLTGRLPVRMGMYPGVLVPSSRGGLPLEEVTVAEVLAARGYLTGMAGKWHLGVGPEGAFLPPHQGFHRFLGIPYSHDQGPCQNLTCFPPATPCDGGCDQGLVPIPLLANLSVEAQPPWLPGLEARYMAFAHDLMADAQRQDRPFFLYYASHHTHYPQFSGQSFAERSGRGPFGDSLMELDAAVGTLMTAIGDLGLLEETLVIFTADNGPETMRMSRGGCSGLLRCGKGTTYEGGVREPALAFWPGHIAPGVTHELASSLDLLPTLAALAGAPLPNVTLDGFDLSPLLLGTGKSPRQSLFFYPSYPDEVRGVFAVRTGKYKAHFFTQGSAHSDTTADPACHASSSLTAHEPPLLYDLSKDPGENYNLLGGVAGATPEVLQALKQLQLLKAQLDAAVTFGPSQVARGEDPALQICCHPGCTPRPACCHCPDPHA
T1 sequence (P35557 whole entry, looked up): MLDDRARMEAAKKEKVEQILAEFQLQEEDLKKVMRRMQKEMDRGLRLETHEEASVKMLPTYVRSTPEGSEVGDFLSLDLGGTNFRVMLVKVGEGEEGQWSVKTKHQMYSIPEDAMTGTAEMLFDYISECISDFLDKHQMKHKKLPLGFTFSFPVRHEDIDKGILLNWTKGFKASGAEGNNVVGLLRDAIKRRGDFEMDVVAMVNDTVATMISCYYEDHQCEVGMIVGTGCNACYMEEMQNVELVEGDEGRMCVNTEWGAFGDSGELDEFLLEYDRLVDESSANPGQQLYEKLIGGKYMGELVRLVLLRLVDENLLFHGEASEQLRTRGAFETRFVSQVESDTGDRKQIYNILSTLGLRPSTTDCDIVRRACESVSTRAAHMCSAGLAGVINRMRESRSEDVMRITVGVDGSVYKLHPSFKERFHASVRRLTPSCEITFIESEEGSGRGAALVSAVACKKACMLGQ
T1 sequence (Q14397 whole entry, looked up): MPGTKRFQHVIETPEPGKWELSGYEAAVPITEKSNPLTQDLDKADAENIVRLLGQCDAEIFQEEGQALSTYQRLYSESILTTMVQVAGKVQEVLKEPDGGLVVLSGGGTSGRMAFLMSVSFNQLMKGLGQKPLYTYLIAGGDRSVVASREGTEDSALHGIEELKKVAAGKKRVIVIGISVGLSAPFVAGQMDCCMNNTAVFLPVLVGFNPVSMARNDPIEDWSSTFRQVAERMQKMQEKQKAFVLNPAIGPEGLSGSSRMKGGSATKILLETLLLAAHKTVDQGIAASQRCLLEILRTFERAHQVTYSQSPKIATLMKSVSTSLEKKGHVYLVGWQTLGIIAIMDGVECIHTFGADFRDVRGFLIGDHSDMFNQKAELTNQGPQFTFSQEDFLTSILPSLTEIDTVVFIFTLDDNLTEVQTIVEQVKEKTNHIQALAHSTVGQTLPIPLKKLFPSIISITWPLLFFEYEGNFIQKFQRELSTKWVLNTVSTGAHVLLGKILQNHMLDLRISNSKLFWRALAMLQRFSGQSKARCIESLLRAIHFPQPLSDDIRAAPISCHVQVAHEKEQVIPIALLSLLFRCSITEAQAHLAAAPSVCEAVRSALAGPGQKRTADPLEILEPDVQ

CC1(C)CCC=[N+]1[O-]
inactive: Potency [1] | Potency [2] | Potency [3] | Potency [4] | outcome [5] | Potency [6] | Potency [7]

NC(=O)C1=CN(C2OC(COP(=O)(O)OP(=O)(O)OC[C@H]3O[C@@H](n4cnc5c(N)ncnc54)[C@H](OP(=O)(O)O)[C@@H]3O)C(O)C2O)C=CC1 (stereo not given in full)
inactive: Potency [1] | Potency [2] | Potency [3] | Potency [4] | outcome [5] | Potency [6] | Potency [7]

C#C[C@]1(O)CC[C@H]2[C@@H]3CCC4=Cc5oncc5CC4(C)[C@H]3CCC21C (stereo not given in full)
inactive: Potency [1] | Potency [2] | Potency [3] | Potency [4] | outcome [5] | Potency [6]

O=c1[nH]c2cc(C(F)(F)F)ccc2n1-c1cc(C(F)(F)F)ccc1O
inactive: Potency [1] | Potency [2] | Potency [3] | Potency [4] | outcome [5] | Potency [6]

C[C@@H](NC(=O)/C(C#N)=C/c1ccc(O)c(O)c1)c1ccccc1
inactive: Potency [1] | Potency [2] | Potency [3] | Potency [4] | outcome [5] | Potency [6] | Potency [7] | max response [8] 3.77%

C[N+]1(C)CCC(OC(=O)C(c2ccccc2)c2ccccc2)CC1
inactive: Potency [1] | Potency [2] | Potency [3] | Potency [4] | outcome [5] | Potency [6] | Potency [7]

O=S(=O)(c1cccc2c(I)cccc12)N1CCCNCC1
inactive: Potency [1] | Potency [2] | Potency [3] | Potency [4] | outcome [5] | Potency [6] | Potency [7]

COc1ccc(NC(=O)/C=C/c2ccc(Cl)cc2)cc1
inactive: Potency [1] | Potency [2] | Potency [3] | outcome [5] | Potency [6] | Potency [7] | max response [8] 30.8%
active: Potency [4] 1030 nM

Cc1cc2c(cc1Cl)N(C(=O)Nc1ccc(Oc3cccnc3C)nc1)CC2
inactive: Potency [1] | Potency [2] | Potency [3] | Potency [4] | outcome [5] | Potency [6] | Potency [7]

N#C/C(=C\c1ccc(O)c(O)c1)C(=O)NCCCc1ccccc1
inactive: Potency [1] | Potency [2] | Potency [3] | Potency [4] | outcome [5] | Potency [6] | Potency [7] | max response [8] 8.54%

CCN(CC)c1ncnc2c1ncn2[C@@H]1O[C@H](COP(=O)(O)OP(=O)(O)C(Br)(Br)P(=O)(O)O)[C@@H](O)[C@H]1O
inactive: Potency [1] | Potency [2] | Potency [3] | Potency [4] | outcome [5] | Potency [6] | Potency [7]

O=C(O)/C=C/C(O)c1ccc(Cl)cc1 (stereo not given)
inactive: Potency [1] | Potency [2] | Potency [3] | Potency [4] | outcome [5] | Potency [6] | Potency [7] | max response [8] -3.84% and 16.6%

Clc1ccc(N2CCN(Cc3cc4ccccn4n3)CC2)cc1
inactive: Potency [1] | Potency [2] | Potency [3] | Potency [4] | outcome [5] | Potency [6]

C[N+](C)(C)CC(=O)[O-]
inactive: Potency [1] | Potency [2] | Potency [3] | Potency [4] | outcome [5] | Potency [6] | Potency [7]

O=Nc1ccc2oc(=O)ccc2c1
active: Potency [8] 1780 nM
inactive: Potency [1] | Potency [2] | Potency [3] | Potency [4] | outcome [5] | Potency [6] | Potency [7]

CC(=O)SCC[N+](C)(C)C
inactive: Potency [1] | Potency [2] | Potency [3] | Potency [4] | outcome [5] | Potency [6] | Potency [7]

CO/N=C(\C(=O)N[C@@H]1C(=O)N2C(C(=O)O)=C(COC(C)=O)CS[C@H]12)c1csc(N)n1
inactive: Potency [1] | Potency [2] | Potency [3] | Potency [4] | outcome [5] | Potency [6] | Potency [7] | max response [8] 5.62%

NS(=O)(=O)C#Cc1ccccc1
inactive: Potency [1] | Potency [2] | Potency [3] | Potency [4] | outcome [5] | Potency [6] | Potency [7]

CC(C)NCC(O)COc1cccc2ccccc12 (stereo not given)
inactive: Potency [1] | Potency [2] | Potency [3] | Potency [4] | Potency [9] | max response [10] -11.2% and -5.42% | outcome [5] | Potency [6] | max response [11] 1.78% and -12.1% | Potency [12]

CC(COc1ccc(/C=C/c2ccccc2)cc1)[N+](C)(C)C (stereo not given)
inactive: Potency [1] | Potency [2] | Potency [3] | Potency [4] | outcome [5] | Potency [6]

OC[C@H]1O[C@@H](n2cnc3c(NC4CCCC4)ncnc32)[C@H](O)[C@@H]1O
inactive: Potency [1] | Potency [2] | Potency [3] | Potency [4] | outcome [5] | Potency [6] | Potency [7]

CCCCCC(O)c1cccc(OCc2ccc3ccccc3n2)c1 (stereo not given)
inactive: Potency [1] | Potency [2] | Potency [3] | Potency [4] | outcome [5] | Potency [6] | Potency [7] | max response [8] 5.39%

COc1cc2nc(N3CCN(C(=O)OCc4ccccc4)C(C(=O)NC(C)(C)C)C3)nc(N)c2cc1OC (stereo not given)
inactive: Potency [1] | Potency [2] | Potency [3] | Potency [4] | outcome [5] | Potency [6] | Potency [7]

O=C(O)[C@@H]1C[C@H](C(=O)O)N1
inactive: Potency [1] | Potency [2] | Potency [3] | Potency [4] | outcome [5] | Potency [6] | Potency [7] | max response [8] -2.93%
